Experimental data from PubChem BioAssay (NCI).
About 79,000 compounds went through this panel and 15% of them were active in at least one assay; those are over-represented in the sample as a whole. A number with no mark means an inactive call. The source made the active and inactive calls. No stated cut-off is given here; in the data, active means growth inhibition above about 70%; inactive means the rest.

Experiments:
[1] = NCI Yeast Anticancer Drug Screen. Data for the rad52 strain (AID 147);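 further: 0% = growth of vehicle-treated control cultures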; conditions: S. cerevisiae rad52 mutant growth inhibition, active compounds read high
How it was run: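 Here a repair-compromised yeast strain receives each compound; its growth is then quantified and normalised to vehicle-only controls.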

[2] = NCI Yeast Anticancer Drug Screen. Data for the wt1 strain (AID 149);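 further: 0% = growth of vehicle-treated wt1 cultures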; conditions: S. cerevisiae wt1 strain (SPY 50644) growth inhibition, active compounds read high
How it was run: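 Compounds are added to wt1 yeast cultures. Growth is then measured. Inhibition is expressed relative to vehicle-treated controls.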

[3] = NCI Yeast Anticancer Drug Screen. Data for the rad50EPP+ strain (AID 151);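 further: 0% = growth of vehicle-treated control cultures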; conditions: S. cerevisiae rad50 mutant strain, active compounds read high
How it was run: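 Read-out is yeast growth inhibition relative to vehicle; cells used were the rad50EPP+ strain.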

[4] = NCI Yeast Anticancer Drug Screen. Data for the mgt1 strain (AID 153); conditions: S. cerevisiae mgt1 mutant growth inhibition, active compounds read high
How it was run: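 Measured: inhibition of mgt1 yeast growth by compound, normalized to vehicle-treated cultures.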

[5] = NCI Yeast Anticancer Drug Screen. Data for the rad50 strain (AID 155);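 further: 0% = growth of vehicle-only cultures of the same strain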; conditions: S. cerevisiae rad50 strain growth inhibition, active compounds read high
How it was run: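 Inhibition values express reduced yeast growth in compound-treated cultures relative to vehicle-treated controls.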

[6] = NCI Yeast Anticancer Drug Screen. Data for the mec2-1 strain (AID 157); conditions: S. cerevisiae mec2-1 strain, active compounds read high
How it was run: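 Using mec2-1 yeast: add compound, measure growth, express inhibition versus vehicle-treated cultures.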

[7] = NCI Yeast Anticancer Drug Screen. Data for the rad14 strain (AID 159);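 further: 0% = growth of vehicle-treated control cultures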; conditions: S. cerevisiae rad14 strain growth inhibition, active compounds read high
How it was run: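 A mutant yeast strain defective in DNA damage repair is treated with compound; inhibition of its growth is scored against untreated, vehicle-exposed cultures.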

[8] = NCI Yeast Anticancer Drug Screen. Data for the sgs1 mgt1 strain (AID 161);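 further: 0% = growth of cultures given vehicle only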; conditions: S. cerevisiae sgs1 mgt1 strain, active compounds read high
How it was run: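 Percent growth inhibition was derived by comparing compound-exposed mutant yeast with vehicle-exposed cultures. The strain carries alterations in DNA damage repair.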

[9] = NCI Yeast Anticancer Drug Screen. Data for the CLN2oe strain (AID 163);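 further: 0% = growth of vehicle-only control cultures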; conditions: S. cerevisiae CLN2oe strain, active compounds read high
How it was run: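 Whole-cell yeast growth assay. A strain engineered for altered cell-cycle control received compound, and inhibition relative to vehicle-treated cultures was recorded.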

[10] = NCI Yeast Anticancer Drug Screen. Data for the cln2 rad14 strain (AID 165);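 further: 0% = growth equal to vehicle treated cultures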; conditions: S. cerevisiae cln2 rad14 strain, active compounds read high
How it was run: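 Yeast strain cln2 rad14, bearing defects in cell cycle control and DNA repair, serves as the test system; values reflect growth inhibition compared with vehicle.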

[11] = NCI Yeast Anticancer Drug Screen. Data for the bub3 strain (AID 167); conditions: S. cerevisiae bub3 mutant strain, active compounds read high
How it was run: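 Steps: expose the mutant yeast strain to compound; grow alongside vehicle-treated cultures; measure growth; express inhibition against the vehicle cultures.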

[12] = NCI Yeast Anticancer Drug Screen. Data for the wt2 strain (AID 169);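 further: 0% = growth of vehicle-treated yeast cultures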; conditions: S. cerevisiae wt2 strain growth inhibition, active compounds read high
How it was run: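 Treated yeast vs. vehicle-treated yeast: growth inhibition determined.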

[13] = NCI Yeast Anticancer Drug Screen. Data for the mlh1 strain (AID 171);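 further: 0% = growth of vehicle-treated control cultures of the same strain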; conditions: S. cerevisiae mlh1 strain growth inhibition, active compounds read high
How it was run: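 A yeast strain with a defined genetic lesion serves as the test organism. Cultures receive compound or vehicle, and growth is measured.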

[14] = NCI Yeast Anticancer Drug Screen. Data for the sgs1 strain (AID 173);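 further: 0% = growth of vehicle-only control cultures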; conditions: S. cerevisiae sgs1 mutant, active compounds read high
How it was run: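 A genetically defined yeast mutant is incubated with the test compound, and its growth is compared to that of the same strain given vehicle.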

[15] = NCI Yeast Anticancer Drug Screen. Data for the mlh1 rad18 strain (AID 175); conditions: S. cerevisiae mlh1 rad18 strain growth inhibition, active compounds read high
How it was run: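 Steps: expose repair-defective yeast to compound; measure growth; express inhibition against vehicle-treated controls.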

[16] = NCI Yeast Anticancer Drug Screen. Data for the rad18 strain (AID 177); conditions: S. cerevisiae rad18 mutant growth inhibition, active compounds read high
How it was run: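 Measured value is growth inhibition of a yeast strain bearing a DNA repair alteration, referenced to vehicle-treated cells.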

[17] = at 5.0 µM (retest, dose inferred, filed as 0.5)
[18] = at 50.0 µM (retest, dose inferred, filed as 5.0)

SMILES: CC1=C(N2CC2)C(=O)c2ccccc2C1=O
- growth inhibition ([1]; at 1.2 µM): 1%
- growth inhibition ([1]; at 3.7 µM): 11%
- growth inhibition ([1]; at 11.0 µM): 22%
- growth inhibition ([1]; at 33.0 µM): 69%
- growth inhibition ([1]; at 100.0 µM): 97% (active)
- growth inhibition ([2]; at 1.2 µM): -5%
- growth inhibition ([2]; at 3.7 µM): -6%
- growth inhibition ([2]; at 11.0 µM): -6%
- growth inhibition ([2]; at 33.0 µM): -2%
- growth inhibition ([2]; at 100.0 µM): 41%
- growth inhibition ([3]; at 1.2 µM): 5%
- growth inhibition ([3]; at 3.7 µM): 16%
- growth inhibition ([3]; at 11.0 µM): 48%
- growth inhibition ([3]; at 33.0 µM): 79% (active)
- growth inhibition ([3]; at 100.0 µM): 96% (active)
- growth inhibition ([4]; at 1.2 µM): 0%
- growth inhibition ([4]; at 3.7 µM): -49%
- growth inhibition ([4]; at 11.0 µM): 2%
- growth inhibition ([4]; at 33.0 µM): 13%
- growth inhibition ([4]; at 100.0 µM): 36%
- growth inhibition ([5]; at 1.2 µM): 1%
- growth inhibition ([5]; at 3.7 µM): 1%
- growth inhibition [5, 17]: -103%
- growth inhibition ([5]; at 11.0 µM): 23%
- growth inhibition ([5]; at 33.0 µM): 70% (active)
- growth inhibition [5, 18]: 84% (active)
- growth inhibition ([5]; at 50.0 µM): 53.7%
- growth inhibition ([5]; at 100.0 µM): 97% (active)
- growth inhibition ([6]; at 1.2 µM): 4%
- growth inhibition ([6]; at 3.7 µM): 3%
- growth inhibition [6, 17]: -46%
- growth inhibition ([6]; at 11.0 µM): 6%
- growth inhibition ([6]; at 33.0 µM): 11%
- growth inhibition [6, 18]: 4%
- growth inhibition ([6]; at 50.0 µM): 19.8%
- growth inhibition ([6]; at 100.0 µM): 49%
- growth inhibition ([7]; at 1.2 µM): 2%
- growth inhibition ([7]; at 3.7 µM): 3%
- growth inhibition ([7]; at 11.0 µM): 14%
- growth inhibition ([7]; at 33.0 µM): 32%
- growth inhibition ([7]; at 100.0 µM): 92% (active)
- growth inhibition [8, 17]: -41%
- growth inhibition [8, 18]: 72% (active)
- growth inhibition ([8]; at 50.0 µM): 43%
- growth inhibition ([9]; at 1.2 µM): -1%
- growth inhibition ([9]; at 3.7 µM): 0%
- growth inhibition ([9]; at 11.0 µM): 0%
- growth inhibition ([9]; at 33.0 µM): 2%
- growth inhibition ([9]; at 100.0 µM): 39%
- growth inhibition [10, 17]: -60%
- growth inhibition [10, 18]: 48%
- growth inhibition ([10]; at 50.0 µM): -6.55%
- growth inhibition ([11]; at 1.2 µM): -3%
- growth inhibition ([11]; at 3.7 µM): -2%
- growth inhibition [11, 17]: -64%
- growth inhibition ([11]; at 11.0 µM): 2%
- growth inhibition ([11]; at 33.0 µM): 16%
- growth inhibition [11, 18]: 16%
- growth inhibition ([11]; at 50.0 µM): -8.05%
- growth inhibition ([11]; at 100.0 µM): 66%
- growth inhibition ([12]; at 1.2 µM): 0%
- growth inhibition ([12]; at 3.7 µM): 1%
- growth inhibition ([12]; at 11.0 µM): 2%
- growth inhibition ([12]; at 33.0 µM): 0%
- growth inhibition ([12]; at 100.0 µM): 34%
- growth inhibition ([13]; at 1.2 µM): 7%
- growth inhibition ([13]; at 3.7 µM): -3%
- growth inhibition ([13]; at 11.0 µM): 2%
- growth inhibition ([13]; at 33.0 µM): 9%
- growth inhibition ([13]; at 100.0 µM): 64%
- growth inhibition ([14]; at 1.2 µM): 0%
- growth inhibition ([14]; at 3.7 µM): 10%
- growth inhibition ([14]; at 11.0 µM): 36%
- growth inhibition ([14]; at 33.0 µM): 67%
- growth inhibition ([14]; at 100.0 µM): 96% (active)
- growth inhibition [15, 17]: -99%
- growth inhibition [15, 18]: 65%
- growth inhibition ([15]; at 50.0 µM): 46.2%
- growth inhibition ([16]; at 1.2 µM): 36%
- growth inhibition ([16]; at 3.7 µM): 72% (active)
- growth inhibition ([16]; at 11.0 µM): 91% (active)
- growth inhibition ([16]; at 33.0 µM): 96% (active)
- growth inhibition ([16]; at 100.0 µM): 98% (active)

SMILES: COC(=O)C1C2c3ccccc3C(c3ccccc32)C1C(=O)OC (stereo unspecified)
- growth inhibition ([1]; at 1.2 µM): 3%
- growth inhibition ([1]; at 3.7 µM): 10%
- growth inhibition ([1]; at 11.0 µM): 9%
- growth inhibition ([1]; at 33.0 µM): 10%
- growth inhibition ([1]; at 100.0 µM): 10%
- growth inhibition ([2]; at 1.2 µM): 7%
- growth inhibition ([2]; at 3.7 µM): 5%
- growth inhibition ([2]; at 11.0 µM): 5%
- growth inhibition ([2]; at 33.0 µM): 8%
- growth inhibition ([2]; at 100.0 µM): 7%
- growth inhibition ([3]; at 1.2 µM): 4%
- growth inhibition ([3]; at 3.7 µM): 5%
- growth inhibition ([3]; at 11.0 µM): 4%
- growth inhibition ([3]; at 33.0 µM): 7%
- growth inhibition ([3]; at 100.0 µM): 10%
- growth inhibition ([4]; at 1.2 µM): -2%
- growth inhibition ([4]; at 3.7 µM): -1%
- growth inhibition ([4]; at 11.0 µM): -2%
- growth inhibition ([4]; at 33.0 µM): 2%
- growth inhibition ([4]; at 100.0 µM): 11%
- growth inhibition ([5]; at 1.2 µM): 4%
- growth inhibition ([5]; at 3.7 µM): 1%
- growth inhibition [5, 17]: 6%
- growth inhibition ([5]; at 11.0 µM): 3%
- growth inhibition ([5]; at 33.0 µM): 7%
- growth inhibition [5, 18]: 47%
- growth inhibition ([5]; at 50.0 µM): 14.8%
- growth inhibition ([5]; at 100.0 µM): 7%
- growth inhibition ([6]; at 1.2 µM): -2%
- growth inhibition ([6]; at 3.7 µM): -3%
- growth inhibition [6, 17]: -3%
- growth inhibition ([6]; at 11.0 µM): -1%
- growth inhibition ([6]; at 33.0 µM): 0%
- growth inhibition [6, 18]: 15%
- growth inhibition ([6]; at 50.0 µM): 41.5%
- growth inhibition ([6]; at 100.0 µM): 9%
- growth inhibition ([7]; at 1.2 µM): 2%
- growth inhibition ([7]; at 3.7 µM): 2%
- growth inhibition ([7]; at 11.0 µM): 0%
- growth inhibition ([7]; at 33.0 µM): 8%
- growth inhibition ([7]; at 100.0 µM): 13%
- growth inhibition [8, 17]: 5%
- growth inhibition [8, 18]: 70% (active)
- growth inhibition ([8]; at 50.0 µM): 72.5% (active)
- growth inhibition ([9]; at 1.2 µM): 2%
- growth inhibition ([9]; at 3.7 µM): -1%
- growth inhibition ([9]; at 11.0 µM): 0%
- growth inhibition ([9]; at 33.0 µM): 7%
- growth inhibition ([9]; at 100.0 µM): 17%
- growth inhibition [10, 17]: -3%
- growth inhibition [10, 18]: 28%
- growth inhibition ([10]; at 50.0 µM): 8.85%
- growth inhibition ([11]; at 1.2 µM): -1%
- growth inhibition ([11]; at 3.7 µM): -2%
- growth inhibition [11, 17]: 19%
- growth inhibition ([11]; at 11.0 µM): -4%
- growth inhibition ([11]; at 33.0 µM): 1%
- growth inhibition [11, 18]: 27%
- growth inhibition ([11]; at 50.0 µM): 14.4%
- growth inhibition ([11]; at 100.0 µM): 2%
- growth inhibition ([12]; at 1.2 µM): -2%
- growth inhibition ([12]; at 3.7 µM): -6%
- growth inhibition ([12]; at 11.0 µM): -1%
- growth inhibition ([12]; at 33.0 µM): 5%
- growth inhibition ([12]; at 100.0 µM): -1%
- growth inhibition ([13]; at 1.2 µM): -2%
- growth inhibition ([13]; at 3.7 µM): -2%
- growth inhibition ([13]; at 11.0 µM): -3%
- growth inhibition ([13]; at 33.0 µM): 1%
- growth inhibition ([13]; at 100.0 µM): 11%
- growth inhibition ([14]; at 1.2 µM): -6%
- growth inhibition ([14]; at 3.7 µM): -17%
- growth inhibition ([14]; at 11.0 µM): -11%
- growth inhibition ([14]; at 33.0 µM): -4%
- growth inhibition ([14]; at 100.0 µM): 2%
- growth inhibition [15, 17]: 17%
- growth inhibition [15, 18]: 69%
- growth inhibition ([15]; at 50.0 µM): 17.1%
- growth inhibition ([16]; at 1.2 µM): 0%
- growth inhibition ([16]; at 3.7 µM): 2%
- growth inhibition ([16]; at 11.0 µM): 4%
- growth inhibition ([16]; at 33.0 µM): 7%
- growth inhibition ([16]; at 100.0 µM): 8%
